A number with no mark means an inactive call. Records with an inconclusive call do not appear. A call without a number means that no potency is given here. Activity calls are given as the source filed them. The call rests on the fitted dose curve; in most records, active means well fitted inhibition curve with a large enough effect; inconclusive means small, poorly fitted or top-dose-only effect; inactive means no such curve, though single readings can be large or run the other way. *1 amine or outer side, *2 acyl side, *3 side chain or, on linkers, in order; H or OH if unused. Where a SMILES comes first, the peptide text is derived from it. Bridges are numbered along the chain shown (N, C = ends). [ ]: non-standard residue; d: D form. The star is where a group is joined. ξ: configuration not given here. X10 = NC1=NCCC(C(N[*:1])C(=O)[*:2])N1; ΔAla(3-NHCONH2) = NC(=O)NC=C(N)C(=O)O; ξβ3hOrn = NCCCC(N)CC(=O)*; Dap = NC[CH](N)C(=O)O

Assay [1] can be described thus: qHTS assay for measurement of the activity of small molecule inhibitors on Zika virus induced Caspase-3 activity in human iPSC derived neural progenitor cells (hNPCs) (AID 1224857). Further: nearly all actives have a fitted effect of over 65% in size. Summed up:
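hNPCs seeded 350 cells/well, cultured 16–20 h; compounds added 1 h before ZIKV (2 FFU/cell), 37 C 6 h. Caspase-Glo 3/7 luminescence after 30 min RT; % inhibition from induction scaled to uninfected (0%) and infected (100%) wells.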
A general note: qHTS replaces the single test concentration by a dilution series.

Assay [2] is described as follows: qHTS assay for measurement of the activity of small molecule inhibitors on Zika virus induced Caspase-3 activity in human astrocytoma cells (AID 1224859). Summed up:
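Luminescence read-out (Caspase-Glo 3/7, 30 min RT) of caspase activity in SNB-19 cells infected 6 h with ZIKV, 2 FFU/cell, after 1 h compound pretreatment; % inhibition from induction normalised to uninfected (0%) and infected (100%) wells.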

Take `CCOC(=O)Cn1cccc1-c1nc(-c2ccc(OC)cc2)c(-c2ccc(OC)cc2)s1`: the Potency entry in assay [1] was “inactive”. Moreover, the result in assay [2] was inactive.

In the case of `N[C@@H](Cn1ccc(=O)c(O)c1)C(=O)O`, in assay [1], the Potency entry was “inactive”. Also, the call in assay [2] was inactive.

With `CC(=O)N(c1onc(C)c1C)S(=O)(=O)c1ccc(N)cc1`, the Potency result in assay [1] was “inactive”. The result in assay [2] was inactive.

With `Cc1cccc(C)c1NC(=O)c1cc(S(N)(=O)=O)c(Cl)cc1O`, the Potency result in assay [1] was “inactive”. In addition, the outcome in assay [2] was inactive.

On to `CC(C)(C)NCC(O)COc1ccccc1OCC1CCCO1` (stereo not given), for which the Potency entry in assay [1] is “inactive”. Further, the call in assay [2] was inactive.

For `CCOCCn1c(C2CCN(CCc3ccc(C(C)(C)C(=O)O)cc3)CC2)nc2ccccc21`, in assay [1], the Potency entry is “inactive”. In addition, the outcome in assay [2] was inactive.

Take `CCCCCCCCCCCCCCCCCCN(C)C`: the Potency entry in assay [1] was “inactive”. Moreover, in assay [2], the compound was classed as inactive.

For `O=C1CC2(CCCC2)CC(=O)N1`, the Potency entry in assay [1] was “inactive”. In addition, in assay [2], the result was inactive.

With `C[N+]1(CC2COC(c3ccccc3)(c3ccccc3)O2)CCCCC1` (stereo not given), the Potency entry in assay [1] was “inactive”. Besides, the result in assay [2] was inactive.

In the case of `COc1ccc(-n2nc(CCC(=O)N(C)O)cc2-c2ccc(Cl)cc2)cc1`, the Potency result in assay [1] is “inactive”. For the same compound, in assay [2], the compound was classed as inactive.

For `CCOC(=O)O[C@]1(C(=O)OCCl)CC[C@H]2[C@@H]3CCC4=CC(=O)C=C[C@]4(C)[C@H]3[C@@H](O)C[C@@]21C`, the Potency result in assay [1] is “inactive”. In assay [2], the result was inactive.

As for `CN1Cc2cc(C(=O)N3CCC(C4CCNCC4)CC3)ccc2NC(CC(=O)O)C1=O` (stereo not given), the Potency result in assay [1] was “inactive”. Further, the call in assay [2] was inactive.

`COc1cc2c(cc1OC)C(=O)CC2`: the Potency entry in assay [1] was “inactive”. Besides, in assay [2], the compound was classed as inactive.

Turning to `COc1cc2c(cc1OC)CN(C(=O)[C@H](C)N[C@@H](CCc1ccccc1)C(=O)O)[C@H](C(=O)O)C2`, the Potency result in assay [1] was “inactive”. The compound was called inactive in assay [2].

Consider `Cc1cc(O)c2c(O)c3c(O)cccc3cc2c1`, for which the Potency result in assay [1] was “inactive”. Besides, the outcome in assay [2] was inactive.

For the compound `O=C(OCC1(COC(=O)c2cccnc2)CCCC(COC(=O)c2cccnc2)(COC(=O)c2cccnc2)C1O)c1cccnc1`, the Potency result in assay [1] is “inactive”. Also, the result in assay [2] was inactive.

With `CCN(CC)CC(=O)Oc1ccc(NC(C)=O)cc1`, the Potency result in assay [1] is “inactive”. In addition, the result in assay [2] was inactive.

In the case of `O=C1CC(c2ccc(Cl)cc2)CC(=O)N1`, in assay [1], the Potency result was “inactive”. For the same compound, the result in assay [2] was inactive.

With `CC(C)=CCC/C(C)=C/CC/C(C)=C/CCC(=O)OC/C=C(\C)CCC=C(C)C`, the Potency entry in assay [1] is “inactive”. The outcome in assay [2] was inactive.

Consider `CC(=O)[C@@]1(O)CC[C@H]2[C@@H]3C[C@H](C)C4=CC(=O)CC[C@]4(C)[C@H]3CC[C@@]21C`, for which the Potency result in assay [1] is “inactive”. Besides, the result in assay [2] was inactive.

As to `C[C@H]1C[C@H](O)c2ccsc2S1(=O)=O`, the Potency entry in assay [1] is “inactive”. The compound was called inactive in assay [2].

`CO/N=C(/C(=O)N[C@@H]1C(=O)N2C(C(=O)OCOC(=O)C(C)(C)C)=C(C)CS[C@H]12)c1csc(N)n1`: the Potency entry in assay [1] was “inactive”. For the same compound, the compound was called inactive in assay [2].

As to `CC(C)(C)c1cc(C=O)cc(C(C)(C)C)c1O`, the Potency result in assay [1] was “inactive”. Also, the result in assay [2] was inactive.

Regarding `Oc1cccc2[nH]ccc12`, the Potency result in assay [1] is “inactive”. In addition, the call in assay [2] was inactive.

With `CC(C)(C)c1ccc(C(=O)CCCCl)cc1`, in assay [1], the Potency result is “inactive”. Further, in assay [2], the compound was called inactive.

In the case of `OC1(c2ccccc2)CCNCC1`, the Potency result in assay [1] is “inactive”. The compound was classed as inactive in assay [2].

Regarding `C/C(=C1\CCOC(=O)S1)N(C=O)Cc1cnc(C)nc1N`, in assay [1], the Potency entry was “inactive”. Moreover, in assay [2], the call was inactive.

For `C#CC(C)(CC)OC(=O)c1ccccc1C(=O)O` (stereo not given), the Potency result in assay [1] is “inactive”. In assay [2], the result was inactive.

With `NCCCC(N)CC(=O)NCC1NC(=O)C(CO)NC(=O)C(N)CNC(=O)C(C2CCN=C(N)N2)NC(=O)C(=CNC(N)=O)NC1=O` (stereo not drawn) (H-[Dap]S[Dap](ξβ3hOrn)[ΔAla(3-NHCONH2)][X10]; lactam 1-C; configuration not given here), the results for the activity change, negative = inhibition in assay [1] and in assay [2] were 2.09% [at 0.568 µM] and -8.34% [at 0.568 µM], respectively.

As for `C=CCOc1cc(Cl)ccc1C(=O)NCCN(CC)CC`, the Potency entry in assay [1] was “inactive”. Besides, in assay [2], the outcome was inactive.

As to `COC(=O)c1cc(Cl)ccc1OC`, the Potency result in assay [1] was “inactive”. For the same compound, in assay [2], the result was inactive.

Take `OC(CCCN1CCCCC1)(c1ccccc1)c1ccccc1`: the Potency result in assay [1] is “inactive”. The compound was called inactive in assay [2].

Regarding `C[C@@]12CCC[C@H]1[C@@H]1CC[C@H]3C[C@@H](O)CC[C@]3(C)[C@H]1CC2`, the Potency entry in assay [1] is “inactive”. In addition, in assay [2], the result was inactive.

As to `Nc1c(NC/C=C\COc2cc(CN3CCCCC3)ccn2)c(=O)c1=O`, the Potency result in assay [1] is “inactive”. The compound was classed as inactive in assay [2].

`CN(C)CCN1CCN(c2cccc(Cl)c2)C1=O`: the Potency result in assay [1] is “inactive”. For the same compound, the result in assay [2] was inactive.

Consider `CCCOc1ccc2c(c1)CC[C@@H]1[C@@H]2CC[C@]2(C)C(OC)CC[C@@H]12` (stereo not given in full), for which, in assay [1], the Potency result is “inactive”. Moreover, the compound was classed as inactive in assay [2].

`CC(CC1c2ccccc2CCc2ccccc21)CN(C)C` (stereo not given): the Potency result in assay [1] is “inactive”. Also, the compound was called inactive in assay [2].

Regarding `Cc1onc(-c2ccccc2)c1C(=O)Cl`, the Potency entry in assay [1] is “inactive”. Moreover, the outcome in assay [2] was inactive.

As for `O=C(O)Cc1ccc(OCCNC[C@H](O)c2ccccc2)cc1`, in assay [1], the Potency result is “inactive”. Further, in assay [2], the result was inactive.

With `CC(NC(CCc1ccccc1)C(=O)O)C(=O)N1C(=O)N(C)CC1C(=O)O` (stereo not given), in assay [1], the Potency result is “inactive”. In assay [2], the compound was called inactive.

Turning to `CC(C)=CCC/C(C)=C/CC/C(C)=C/C(=O)OCC(=O)[C@@]1(O)CC[C@H]2[C@@H]3CCC4=CC(=O)C=C[C@]4(C)[C@H]3[C@@H](O)C[C@@]21C`, the Potency result in assay [1] was “inactive”. In addition, the compound was classed as inactive in assay [2].

In the case of `CN1C(=O)CC(C)(c2ccccc2)C1=O` (stereo not given), the Potency result in assay [1] was “inactive”. Moreover, in assay [2], the call was inactive.

On to `CC(C)NC(=O)c1ccc(C=O)cc1`, for which the Potency result in assay [1] is “inactive”. Moreover, the compound was called inactive in assay [2].

As to `Nc1ccc2cc3ccc(N)cc3nc2c1`, in assay [1], the Potency result was “inactive”. In addition, the compound was classed as inactive in assay [2].

In the case of `Cc1ccccc1N1CCN(CCc2nnc3n2CCCC3)CC1`, in assay [1], the Potency result is “inactive”. Also, the compound was called inactive in assay [2].

Source of the values: PubChem BioAssay (NCATS).
